This is an account of results in PubChem BioAssay (NCATS).

Results filed as inconclusive are left out. Active and inactive are the calls of the source. Calls come from the whole dose curve.
Potency is the fitted concentration of half-maximal effect.

This assay is described as follows: Primary qHTS to identify inhibitors of SARS-CoV-2 cell entry (AID 1645846). Note: nearly all actives have a fitted effect of over 45% in size. The settings on record: SARS-CoV-2 pseudovirus cell entry assay, luminescence; activity change, negative = inhibition: at 57.1 µM (top of the series) unless noted. An outline of the steps:
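HEK293-ACE2 (Expi293F, stable hACE2), 1500 cells/well, o/n 37C; cpd 23 nL pin, 1 h; MLV-PP w/ SARS-CoV-2-S (Wuhan-Hu-1, Δ19 C-term); 48 h 37C; Bright-Glo luminescence; normalized vs S-PP and bald PP.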
In the case of `Cc1ccc(NC(=O)NCc2ccc3c(c2)CN(C2CCC(=O)NC2=O)C3=O)cc1Cl` (stereo not given), the activity change, negative = inhibition was -96.8%.
Take `CCc1cccc2c3c([nH]c12)[C@@](CC)(CC(=O)O)OCC3`: the activity change, negative = inhibition was -19.9%.
On the same count and under the same terms, to `NS(=O)(=O)OC[C@@H]1C[C@@H](n2ccc3c(N[C@H]4CCc5ccccc54)ncnc32)C[C@@H]1O` belongs -87.9%.
Take `CNCc1ccc(C)c(NC(=O)c2ccc(Nc3nc(-c4ccccc4)c4ccccc4n3)cc2)c1`: the Potency is 14.1 µM (active).
As to `COC1=C(OC)C(=O)C(C/C=C(\C)CC/C=C(\C)CC/C=C(\C)CC/C=C(/C)CC/C=C(\C)CC/C=C(\C)CC/C=C(\C)CC/C=C(\C)CC/C=C(\C)CCC=C(C)C)=C(C)C1=O`, the activity change, negative = inhibition was -14.5%.
With `C=C1C(=O)O[C@@H]2[C@H]3O[C@]3(C)CC/C=C(\C)CC[C@@H]12`, the Potency is 22.4 µM (active).
As for `C/C(=N\NC(=S)N1CCC1)c1ccccn1`, the activity change, negative = inhibition is -96.5%.
As for `CCn1c(=O)c(-c2ccc(-c3cncc(C)n3)cc2Cl)cc2cnc(NCCC3CCN(C)CC3)nc21`, the Potency was 3.16 µM (active).
In the case of `Cc1nc([C@](C)(O)CO)sc1-c1cnc(N)c(O[C@H](C)c2cc(F)ccc2-n2nccn2)c1`, the Potency is 22.4 µM (active).
Still for that read-out and setting: next, `CN(C)CCNC(=O)NC[C@H]1CC[C@@H]2[C@H](O1)c1cc(C(F)(F)F)ccc1N[C@H]2c1ccccc1`: 25.1 µM (active).
Consider `CCN(CC)CCNC(=O)c1c(C)[nH]c(/C=C2/C(=O)Nc3ccc(-c4csc(-c5ccccc5)n4)cc32)c1C`, for which the Potency is 22.4 µM (active).
Consider `Cc1ccc(S(=O)(=O)Nc2cc(-c3ccc(C#N)s3)ccc2C)cc1`, for which the activity change, negative = inhibition is -92%.
On the same count and under the same terms, next, `CC[C@H](C)[C@@H]([C@@H](CC(=O)N1CCC[C@H]1[C@H](OC)[C@@H](C)C(=O)N[C@@H](Cc1ccccc1)c1nccs1)OC)N(C)C(=O)[C@@H](NC(=O)[C@H](C(C)C)N(C)C)C(C)C`: -79.3%.
Consider `C=C1CC[C@@H]2[C@](C)(CO)[C@H](O)CC[C@@]2(C)[C@@H]1C/C=C1/C(=O)OC[C@H]1O`, for which the Potency is 25.1 µM (active).
Turning to `COc1cc(C(=O)NC2CCN(C)CC2)c(F)cc1Nc1ncc2c(n1)N(C1CCCC1)CC(F)(F)C(=O)N2C`, the activity change, negative = inhibition is -99.3%.
Regarding `C=CC(=O)Nc1cccc(Nc2nc(Nc3ccc(Oc4ccnc(C(=O)NC)c4)cc3)ncc2F)c1`, the Potency was 22.4 µM (active).
As to `CNC(=O)Cn1cc(-c2ccc3c(c2)C(F)CC32NC(=O)N(CC(=O)N(Cc3ccc(F)cc3)C(C)C(F)(F)F)C2=O)cn1` (stereo not given), the activity change, negative = inhibition is -52.5%.
For `CN(C)C/C=C/C(=O)Nc1cccc(C(=O)Nc2cccc(Nc3ncc(Cl)c(-c4c[nH]c5ccccc45)n3)c2)c1`, the Potency was 3.16 µM (active).
With `CCOC(=O)CCNc1cc(N2CCc3ccccc3CC2)nc(-c2ccccn2)n1`, the activity change, negative = inhibition was -97.3%.
Same read-out and setting: to `COc1ccc(-c2c(C)nn3c(NCCN4CCOCC4)cc(C)nc23)cc1OC` belongs 3.31%; to `Fc1cccc(-n2cnc3c(NCc4nc5c(F)c(F)ccc5[nH]4)nc(N4CCOCC4)nc32)c1`, -62.7%.
In the case of `O=C(NO)c1cnc(NC2(c3ccccc3)CC2)nc1`, the outcome was inactive.
`C[C@H](NC(=O)[C@H]1NCC[C@@H]1O)c1ccc(-c2noc(CCC3CCCC3)n2)cc1`: the activity change, negative = inhibition is -92.1%.
Same read-out and setting: next, `CC(C)(C)c1[nH]cnc1/C=c1\[nH]c(=O)/c(=C/c2ccccc2)[nH]c1=O`: -98.3%.
For the compound `Cc1cc(O)cc2c1[C@]1(C)CC[C@H]3C(C)(C)CCC[C@]3(C)[C@H]1C2`, the outcome is “inactive [at 5.25 µM]”.
For `Cn1cc(-c2cnn3c(N)c(Br)c([C@@H]4CCCNC4)nc23)cn1`, the Potency was 35.5 µM (active).
As for `CC(C)(O)CS(=O)(=O)Nc1ccc2c(c1)CCN(C(=O)COc1cccnc1)C2`, the activity change, negative = inhibition is -97.4%.
Still for that read-out and setting: to `O=C(CCCCCCNC(=O)c1cnc(N(c2ccccc2)c2ccccc2Cl)nc1)NO` belongs 2.82%; to `COc1ccc(/C=C\c2cc(OC)c(OC)c(OC)c2)cc1O`, -68.5%; to `Cc1ccc([N+](=O)[O-])cc1S(=O)(=O)N(C)/N=C/c1cnc2ccc(Br)cn12`, -94.8%.
In the case of `COc1cc2c(NC3CCN(CC4CCCCC4)CC3)nc(N3CCCN(C(C)C)CC3)nc2cc1OCCCN1CCCCC1`, the Potency is 3.16 µM (active).
Turning to `FC(F)(F)c1ccc(CNc2ccc(Cc3c[nH]c4ncccc34)cn2)cc1`, the Potency was 20 µM (active).
For `COc1ccc2[nH]c(S(=O)Cc3ncc(C)c(OC)c3C)nc2c1` (stereo not given), the activity change, negative = inhibition was -98.9%.
On the same count and under the same terms, next, `CC(C)NC(=O)COc1cccc(-c2nc(Nc3ccc4[nH]ncc4c3)c3ccccc3n2)c1`: -14.8%.
Still for that read-out and setting: to `O=C1NC(=O)[C@@H](c2cn3c4c(cccc24)CCC3)[C@@H]1c1c[nH]c2ccccc12` belongs -73.3%.
In the case of `CN[C@@H](C)C(=O)N[C@@H]1C(=O)N(Cc2c(C)ccc3ccccc23)c2ccc(C#N)cc2N(C(C)=O)[C@H]1C`, the compound was called inactive.
Turning to `CN1CCN(c2ccc(OC(F)(F)F)c(Nc3ncc4c(n3)-c3c(c(C(N)=O)nn3CCO)CC4)c2)CC1`, the activity change, negative = inhibition was -77.5%.
As for `C#Cc1cccc(Nc2ncnc3cc4c(cc23)OCCOCCOCCO4)c1`, the activity change, negative = inhibition is -13.8%.
In the case of `CCc1c(C(=O)NNC(=O)[C@@H](O)c2cc(F)cc(F)c2)ccc(O)c1C`, the activity change, negative = inhibition is -19.8%.
With `O=C(NO)c1cnc(NC2(c3cccc(F)c3)CCCCC2)nc1`, the Potency is 28.2 µM (active).
